Reference: PubChem BioAssay (Tox21)
A number with no mark means an inactive call. Records with an inconclusive call do not appear. Entries that show only a call come without a potency. The source made the active and inactive calls. Unless noted, calls come from the whole dose curve; as a rule, active = well fitted curve in the direction sought with a large enough effect in the repeat runs; inconclusive = weak or mixed curves; inactive = no such curve, though single readings can be large; an effect the other way counts as inactive or inconclusive.

Assays:
[1] = biological target: Thyrotropin-releasing hormone receptor (Homo sapiens) (UniProt P34981); test: qHTS assay to identify small molecule agonists of the thyrotropin-releasing hormone receptor (TRHR) signaling pathway (AID 1346891; calls by dose curve; note: series mostly up to about 58 µM)
Thyrotropin-releasing hormone receptor (Homo sapiens), sequence (P34981 whole entry, looked up): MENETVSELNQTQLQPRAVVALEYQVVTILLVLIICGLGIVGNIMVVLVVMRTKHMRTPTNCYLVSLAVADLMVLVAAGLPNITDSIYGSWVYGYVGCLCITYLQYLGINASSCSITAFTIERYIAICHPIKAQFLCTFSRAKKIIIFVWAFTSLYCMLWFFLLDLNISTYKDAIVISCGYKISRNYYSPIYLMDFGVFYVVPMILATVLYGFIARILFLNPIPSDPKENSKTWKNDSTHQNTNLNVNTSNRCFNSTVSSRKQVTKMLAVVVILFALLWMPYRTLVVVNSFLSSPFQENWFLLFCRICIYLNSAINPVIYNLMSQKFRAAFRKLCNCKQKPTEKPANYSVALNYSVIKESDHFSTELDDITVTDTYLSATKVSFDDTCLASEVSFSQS
Method in brief: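 Screening of agonists relied on calcium signalling in HEK293 cells expressing human TRHR: dye loading 2 h at 37 °C preceded compound addition and a 3-min fluorescence time course.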

[2] = Human pregnane X receptor (PXR) small molecule agonists, qHTS cell viability counter screen (AID 1346977); note: nearly all actives have a fitted effect of over 50% in size; note: potency is the fitted concentration of half-maximal effect
Method in brief: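 Tox21 qHTS format; PXR-Luc HepG2, 2,000/well, charcoal-stripped FBS 5%. Cpd exposure 24hr. Read: CellTiter-Fluor fluorescence, multiplexed with luciferase.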

[3] = Caspase-3/7 induction in HepG2 cells by small molecules, qHTS assay (AID 1346978); note: nearly all actives have a fitted effect of over 15% in size
Method in brief: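 Caspase-3/7 induction was measured by Caspase-Glo 3/7 luminescence (30 min, room temperature) after a 17 hr compound exposure of wild-type HepG2 cells seeded at 2,000 per well and pre-incubated 5 hr.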

[4] = Caspase-3/7 induction in CHO-K1 cells by small molecules, qHTS cell viability counter screen (AID 1346979); note: nearly all actives have a fitted effect of over 35% in size
Method in brief: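 CellTiter-Fluor viability check, qHTS format: wild-type CHO-K1, 16hr compound treatment, 1hr reagent incubation, fluorescence read.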

[5] = Caspase-3/7 induction in HepG2 cells by small molecules, qHTS cell viability counter screen (AID 1346981); note: nearly all actives have a fitted effect of over 30% in size; note: potency is the fitted concentration of half-maximal effect
Method in brief: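 Cell viability is measured as a cytotoxicity counter screen alongside the Caspase-Glo 3/7 readout in identical wells. Wild-type HepG2 cells are treated with test compounds for 16 hr at 37 C before CellTiter-Fluor addition and a 1-hr incubation.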

[6] = biological target: Nuclear receptor subfamily 1 group I member 2 (Homo sapiens) (UniProt O75469); test: Human pregnane X receptor (PXR) small molecule agonists, qHTS assay (AID 1346982); note: nearly all actives have a fitted effect of over 35% in size; note: potency is the fitted concentration of half-maximal effect
Nuclear receptor subfamily 1 group I member 2 (Homo sapiens), sequence (O75469 whole entry, looked up): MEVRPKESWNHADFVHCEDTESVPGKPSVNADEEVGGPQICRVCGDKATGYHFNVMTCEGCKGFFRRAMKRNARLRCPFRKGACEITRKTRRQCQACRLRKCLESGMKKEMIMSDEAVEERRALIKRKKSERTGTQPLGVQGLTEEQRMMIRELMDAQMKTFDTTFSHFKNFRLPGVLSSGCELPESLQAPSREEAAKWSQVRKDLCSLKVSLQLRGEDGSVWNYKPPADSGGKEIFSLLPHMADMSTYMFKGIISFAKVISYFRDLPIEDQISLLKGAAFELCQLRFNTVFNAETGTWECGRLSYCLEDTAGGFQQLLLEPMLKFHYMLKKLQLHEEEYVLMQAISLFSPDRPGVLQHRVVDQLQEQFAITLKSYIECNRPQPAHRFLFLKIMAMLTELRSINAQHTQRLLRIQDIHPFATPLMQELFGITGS
Method in brief: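 Cells: HepG2 stably carrying PXR-Luc. Medium held 5% charcoal-stripped FBS. Compounds in DMSO added after 5 hr plating, incubated 24 hr, then luminescence quantified with ONE-Glo.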

[7] = Caspase-3/7 induction in CHO-K1 cells by small molecules, qHTS assay (AID 1346980); note: nearly all actives have a fitted effect of over 15% in size
Method in brief: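 Luminescent Caspase-Glo 3/7 read (30min, room temperature) quantified apoptosis induction. Cells were wild-type CHO-K1, treated with compound for 17hr at 37 C and 5% CO2.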

[8] = biological target: Nuclear receptor subfamily 1 group I member 2 (Rattus norvegicus) (UniProt Q9R1A7); test: Rat pregnane X receptor (rPXR) activation by small molecules, qHTS assay (AID 1346983); conditions: rPXR luciferase reporter cells, One-Glo luminescence, 24 h; max activation: stronger effect = higher value; note: nearly all actives have a fitted effect of over 20% in size
Nuclear receptor subfamily 1 group I member 2 (Rattus norvegicus), sequence (Q9R1A7 whole entry, looked up): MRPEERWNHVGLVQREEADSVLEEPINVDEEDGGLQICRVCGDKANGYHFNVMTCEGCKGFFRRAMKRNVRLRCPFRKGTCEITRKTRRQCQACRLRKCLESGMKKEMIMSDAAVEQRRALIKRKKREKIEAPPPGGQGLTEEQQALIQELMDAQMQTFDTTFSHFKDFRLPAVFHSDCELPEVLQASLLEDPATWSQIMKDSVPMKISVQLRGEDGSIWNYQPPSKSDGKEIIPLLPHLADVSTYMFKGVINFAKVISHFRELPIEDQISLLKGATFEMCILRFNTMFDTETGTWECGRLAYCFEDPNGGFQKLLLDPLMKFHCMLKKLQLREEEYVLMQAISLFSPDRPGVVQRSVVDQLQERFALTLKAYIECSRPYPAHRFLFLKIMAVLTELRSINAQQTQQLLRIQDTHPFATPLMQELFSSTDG
Method in brief: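 Luminescent readout (One-Glo luciferase, 30 min room temperature) followed 24 hr compound treatment at 37 C of rPXR cells plated 2,000 per well and preincubated 5hr; qHTS format with compounds delivered in DMSO.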

[9] = biological target: Nuclear receptor subfamily 1 group I member 2 (Homo sapiens) (UniProt O75469); test: CYP3A4 induction through human pregnane X receptor (PXR) by small molecules, qHTS assay (AID 1346984); note: nearly all actives have a fitted effect of over 40% in size
Method in brief: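 Quantitative HTS in DPX-2 cells, i.e. HepG2 transfected with PXR response element and CYP3A4-promoter luciferase. Compounds in DMSO incubated 24hr at 37C; then P450-Glo CYP3A4 substrate, 3uM final, 3hr; One-Glo luminescence.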

[10] = biological target: Nuclear receptor subfamily 1 group I member 2 (Homo sapiens) (UniProt O75469); test: Human pregnane X receptor (PXR) activation by small molecules, qHTS assay (AID 1346985); note: nearly all actives have a fitted effect of over 40% in size
Method in brief: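 DPX-2 cells (HepG2 co-transfected with a PXR response element and a CYP3A4-promoter luciferase construct) were seeded at 2,000 per well, rested 5 hr at 37C, then exposed to DMSO-dissolved compounds for 24 hr. Activation was read as luciferase luminescence.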

| Structure (SMILES) | outcome [1] | Potency [2] | Potency [3] | Potency [4] | Potency [5] | Potency [6] | Potency [7] | max activation [8] [%] | Potency [9] | Potency [10] |
| --- | --- | --- | --- | --- | --- | --- | --- | --- | --- | --- |
| Cc1c(Cl)cccc1[N+](=O)[O-] | inactive | inactive | inactive | inactive | inactive | inactive |  |  |  |  |
| CC(CN=Cc1ccccc1O)N=Cc1ccccc1O (configuration not stated) | inactive | inactive | inactive | inactive | inactive | inactive |  |  |  |  |
| CCCCCCCCCCCCN1CCOCC1 | inactive | inactive | inactive |  | inactive | inactive | inactive |  |  |  |
| O=C1OC(=O)C2CC=CCC12 (configuration not stated) | inactive | inactive | inactive | inactive |  | inactive | inactive |  |  |  |
| O=c1[nH][nH]c2ccccc12 | inactive | inactive | inactive | inactive | inactive | inactive |  |  |  |  |
| Cc1ccc2ccccc2c1[N+](=O)[O-] | inactive | inactive | inactive | inactive | inactive |  |  |  |  |  |
| CC(C)Cc1nccs1 | inactive | inactive | inactive | inactive | inactive | inactive |  |  |  |  |
| CCCCCCCCNC | inactive | inactive | inactive | inactive |  | inactive | inactive |  |  |  |
| C=C(C)C(=O)OCCCCCCCCCCOC(=O)C(=C)C | inactive | inactive | inactive | inactive | inactive | inactive |  |  |  |  |
| CC/C=C/CCO | inactive | inactive | inactive | inactive | inactive | inactive |  |  |  |  |
| CC(C)NC(=O)c1ccccc1N | inactive | inactive | inactive | inactive | inactive | inactive |  |  |  |  |
| O=C(O)c1cccnc1Nc1cccc(C(F)(F)F)c1 | inactive | inactive | inactive | inactive | inactive | 13.3 µM (active) |  |  |  |  |
| CC(=O)Nc1ccn(C2COC(COC(=O)c3ccccc3)O2)c(=O)n1 (configuration not stated) | inactive | inactive | inactive |  | inactive | inactive | inactive |  |  |  |
| NC(=O)c1ccccc1 | inactive | inactive | inactive |  | inactive | inactive | inactive |  |  |  |
| O=C(O)CNc1ccccc1 | inactive | inactive | inactive | inactive | inactive | inactive |  |  |  |  |
| CC(C)CC(C)(C)C | inactive | inactive | inactive |  | inactive | inactive | inactive |  |  |  |
| CCOCCn1c(N2CCCN(C)CC2)nc2ccccc21 | inactive | inactive | inactive | inactive | inactive |  | inactive | 4.1 |  |  |

| Structure (SMILES) | outcome [1] | Potency [2] | Potency [3] | Potency [4] | Potency [5] | Potency [6] | Potency [7] | max activation [8] [%] | Potency [9] | Potency [10] |
| --- | --- | --- | --- | --- | --- | --- | --- | --- | --- | --- |
| O=C(C1CCCCC1)N1CC(=O)N2CCCc3ccccc3C2C1 (configuration not stated) | inactive | inactive | inactive | inactive | inactive | 7.5 µM (active) |  |  |  |  |
| CCC(C)CCCC(C)(C)O (configuration not stated) | inactive | inactive | inactive | inactive | inactive | inactive |  |  |  |  |
| O=C(OCCOCCOCCOC(=O)c1ccccc1)c1ccccc1 | inactive | inactive | inactive | inactive | inactive | 27.3 µM (active) |  |  |  |  |
| O=C(OCCCCCOC(=O)c1ccccc1)c1ccccc1 | inactive | inactive | inactive | inactive | inactive | inactive |  |  |  |  |
| CC(=O)c1ccc(Cl)c(Cl)c1Cl | inactive | inactive | inactive | inactive | inactive | inactive |  |  |  |  |
| CCCCCCCCCCCCSCCOCCO | inactive | inactive | inactive | inactive | inactive |  | inactive | -0.35 | inactive | inactive |
| CCc1ccc(C(=O)C(C)CN2CCCCC2)cc1 (configuration not stated) | inactive | inactive | inactive | inactive | inactive |  |  | -6.71 |  | inactive |
| CCCCCO | inactive | inactive | inactive |  | inactive | inactive | inactive |  |  |  |
| C=CC(=O)NC(C)(C)C | inactive | inactive | inactive | inactive | inactive | inactive |  |  |  |  |
| CCC(=O)O[C@@H]1C[C@H]2CC[C@]1(C)C2(C)C | inactive | inactive | inactive | inactive | inactive | inactive |  |  |  |  |
| CC(C)(C)c1cc(C=O)cc(C(C)(C)C)c1O | inactive | inactive | inactive |  | inactive | inactive | inactive |  |  |  |
| Nc1ncnc2c1ncn2[C@@H]1O[C@H](CO)[C@@H](O)[C@H]1O | inactive | inactive | inactive | inactive | inactive |  |  |  |  |  |
| O=P(c1ccccc1)(c1ccccc1)c1ccccc1 | inactive | inactive | inactive | inactive | inactive | 27.3 µM (active) |  |  |  |  |
| Cc1ccc(NC=O)c(C)c1 | inactive | inactive | inactive | inactive | inactive | inactive |  |  |  |  |
| CC1(C)CC(O)CC(C)(C)N1[O] | inactive | inactive | inactive |  | inactive | inactive | inactive |  |  |  |
| O=C1c2ccccc2C(=O)C1c1ccc2cc(S(=O)(=O)O)cc(S(=O)(=O)O)c2n1 | inactive | 37.2 µM (active) | inactive |  | 33.1 µM (active) | inactive | inactive |  |  |  |
| CC1(C)CC(=O)CC(C)(C)N1 | inactive | inactive |  | inactive | inactive | inactive | inactive |  |  |  |
